Laboratory results reported in PubChem BioAssay (NCATS).
Inconclusive results are not listed. A call without a number means that no potency is given here. Activity calls are given as the source filed them. The call rests on the fitted dose curve; in most records, active means well fitted cell-killing curve with a large enough effect; inconclusive means small, poorly fitted or top-dose-only effect; inactive means flat fitted curve, though single readings scatter.

Assay: NCATS anti-infectives library activity on HEK293 viability as a counter-qHTS vs the C. elegans viability qHTS (AID 1745854)
Conditions: HEK293 viability counter-screen; series mostly up to 41.8 µM
Text: Assay Development and Screening Technology Laboratory (ADST)
National Center for Advancing Translational Sciences (NCATS), Rockville, MD
National Institute of Health (NIH), Bethesda, Maryland
Caenorhabditis elegans has helped elucidate the evolutionarily conserved genetics underlying pathways and cellular processes implicated in human disease and may be ideally positioned to reveal novel pharmacological properties of exiting drugs. The organism's short life cycle and microscopic size is applicable to the technical requirements of high-throughput screening. Here a quantitative high-throughput screening (qHTS)-based forward chemical biology platform has been developed using C. elegans. 384-well microtiter plate laser scanning cytometry was used in the rapid detection and quantification of the fluorescent protein-encoded phenotype to score worm viability. In a proof-of-concept study, the pharmacological qHTS profile obtained from a library of 643 anti-infective compounds.
1. Inglese, J., Auld, D. S., Jadhav, A., Johnson, R. L., Simeonov, A., Yasgar, A., Zheng, W., and Austin, C. P. (2006) Quantitative high-throughput screening: A titration-based approach that efficiently identifies biological activities in large chemical libraries, P Natl Acad Sci USA 103, 11473-11478.
2. Auld, D. S., Johnson, R. L., Zhang, Y. Q., Veith, H., Jadhav, A., Yasgar, A., Simeonov, A., Zheng, W., Martinez, E. D., Westwick, J. K., Austin, C. P., and Inglese, J. (2006) Fluorescent protein-based cellular assays analyzed by laser-scanning microplate cytometry in 1536-well plate format, Method Enzymol 414, 566-589.
3. Zuck, P., Lao, Z., Skwish, S., Glickman, J. F., Yang, K., Burbaum, J., and Inglese, J. (1999) Ligand-receptor binding measured by laser-scanning imaging, Proc Natl Acad Sci U S A 96, 11122-11127.
PROTOCOL TABLE (as described by Inglese J, Shamu CE and Guy RK. 2007)
SEQUENCE No. (e.g., 1, 2, 3, etc.); […] (e.g., C. elegans, Compounds, Incubation, Read, etc.); VALUE and DESCRIPTION.
1. Compounds. Library compounds and digitonin control added at 25 nL per well to 7 assay ready 1536-well Greiner white/solid bottom high base, TC plates and two DMSO control plates, transferred by Echo acoustic dispenser.
2. Cells. Seed 1500 HEK293 per well in 6 uL into assay ready Greiner 1536-well plates.
3. Incubation. Incubate plated cells with compounds at 37C in 5% CO2, 95% RH for 24 hr.
4. Reagent. Add 4 uL of CellTiter-Glo reagent from Promega per well of Greiner 1536-well plates with BioRAPTR FRD.
5. Incubation. Incubate treated cells at room temperature for 10 min., protect from light.
6. Detector. CellTiter-Glo luminescence measured using CCD-based camera (Viewlux) with settings as follows: Exposure, 1 sec; Gain, High; Speed, Slow; Binning, 2X.
NOTES (numbers refer to Sequence numbers above; values are from representative experiments)
1. NIH Anti-Infectives library pre-dispensed into 7 assay ready 1536-well Greiner white/solid bottom high base, TC plates with Echo 555 acoustic dispenser. Most compounds dispensed at 10 mM high concentration and plated in 7-pt 1:5 inter-plate titration at 25 nl / well for a final assay concentration range of 41.7 uM - 2.7 nM. Two 1536-well Greiner assay plates of DMSO plated as screening controls to be read at the beginning and the end of the screen. Controls included DMSO vehicle control added at 25 nl/well to each well of column 1 and […] (83.3 uM final assay concentration), and Digitonin titrated 1:2 at 25 nl/ well to column 4 in duplicate for a final assay concentration range of 83.3 uM - 2.5 nM.
2. HEK293 cells grown for 48 hr in one T175 culture flask in DMEM high glucose media supplemented with 10% FBS and 1% Pen/Strep antibiotic. Cells trypsinized and diluted in 10 ml supplemented media, strained through 40 µm cell strainer, and diluted to a total volume of 40 ml with supplemented media. […]
Potency means the concentration at half of the fitted maximal effect.

SMILES | Potency | activity change, negative = cytotoxicity
Cc1ccc(C(=O)NCCCCCC(=O)Nc2ccccc2N)cc1 | inactive | –
COc1ccc(/C=C/C(=O)O)cc1O | inactive | –
COC(=O)[C@H](CCSC)NC(=O)c1ccc(NC[C@@H](N)CS)cc1-c1ccccc1 | inactive | –
CCCCCCCCOC(=O)c1cc(O)c(O)c(O)c1 | inactive | –
O=[N+]([O-])c1ccc(S(=O)(=O)N2CCN(c3ccnc4cc(Cl)ccc34)CC2)c([N+](=O)[O-])c1 | 10 µM (active) | –
CC(C)CS(=O)(=O)c1oc(-c2ccc(F)cc2)nc1S(=O)(=O)c1ccccc1 | 3.98 µM (active) | –
NC(=O)c1cccc2[nH]c(-c3ccc([C@@H]4CCCN4)cc3F)nc12 | inactive | –
O=C(O)c1cc(-c2ccc(/C=C3\SC(=S)N(Cc4ccccc4)C3=O)o2)ccc1Cl | inactive | –
CC(C)=CCC[C@](C)(OC1OC(COC2OCC(O)C(O)C2O)C(O)C(O)C1O)[C@H]1CC[C@]2(C)[C@@H]1[C@H](O)C[C@@H]1[C@@]3(C)CC[C@H](OC4OC(CO)C(O)C(O)C4OC4OC(CO)C(O)C(O)C4O)C(C)(C)[C@@H]3CC[C@]12C (stereo not given in full) | inactive | –
CS(=O)(=O)c1cc(-c2ccccc2)cc(S(=O)(=O)c2ccc(CN)s2)c1 | inactive | –
O=c1c(O[C@@H]2O[C@H](CO)[C@H](O)[C@H](O)[C@H]2O)c(-c2ccc(O)c(O)c2)oc2cc(O)cc(O)c12 | inactive | –
O=C(/C=C/c1ccc(O)c2c1[C@H](C(=O)O)[C@@H](c1ccc(O)c(O)c1)O2)O[C@H](Cc1ccc(O)c(O)c1)C(=O)O | inactive | –
CCOC(=O)c1c(C)sc(-c2c(-c3ccc(OC)c(F)c3)[nH]c3c2c(=O)[nH]c(=O)n3C)c1O | inactive | –
CCC(CC)[C@H](NC(C)=O)[C@@H]1[C@H](O)[C@@H](C(=O)O)C[C@H]1N=C(N)N | – | -6.87% [at 0.334 µM] (inactive)
C/C(=N\NC(=O)C(NC(=O)c1ccccc1)c1n[nH]c(=O)c2ccccc12)c1cccc(Br)c1 (stereo not given) | inactive | –
CC(C)CN(C[C@@H](OP(=O)(O)O)[C@H](Cc1ccccc1)NC(=O)O[C@@H]1CCOC1)S(=O)(=O)c1ccc(N)cc1 | inactive | –
CCCCCCCCCCCCCCCCOc1nc2ccc(C)cc2c(=O)o1 | inactive | –
CC(C)C1=C2[C@H]3CC[C@@H]4[C@@]5(C)CC[C@H](OC(=O)CC(C)(C)C(=O)O)C(C)(C)[C@@H]5CC[C@@]4(C)[C@]3(C)CC[C@@]2([C@@H](O)CN(CCN(C)C)Cc2ccc(Cl)cc2)CC1=O | inactive | –
O=c1ccn2c(n1)O[C@H]1[C@H](O)[C@@H](CO)O[C@H]12 | inactive | –
COc1cc2c(c(OC)c1OC)-c1c(cc(OC)c(OC)c1OC)CC(C)C(C)C2 (stereo not given) | inactive | –

SMILES | Potency | activity change, negative = cytotoxicity
C=C(C)[C@@H]1CC[C@]2(C(=O)O)CC[C@]3(C)[C@H](CC[C@@H]4[C@@]5(C)CC[C@H](OC(=O)CC(C)(C)C(=O)O)C(C)(C)[C@@H]5CC[C@]43C)[C@@H]12 | inactive | –
O=C(O)[C@H]1C2CCC(CC2)[C@@H]1Nc1nc(-c2c[nH]c3ncc(F)cc23)ncc1F | inactive | –
CC(C)Nc1nc2cc(Cl)c(Cl)cc2n1[C@H]1O[C@@H](CO)[C@H](O)[C@@H]1O | inactive | –
COC(=O)c1cc(OC)c2c(c1-c1c(CO)cc(OC)c3c1OCO3)OCO2 | inactive | –
O=C(NO)c1cccc(C(=O)NCCc2ccccc2)c1 | inactive | –
CNC(=O)[C@@H](NC(=O)[C@H](CCCc1ccccc1)[C@H](C)N(O)C=O)C(C)(C)C | inactive | –
COC(=O)c1cc(O)c(O)c(O)c1 | inactive | –
CCCCC(=O)N(Cc1ccc(-c2ccccc2-c2nn[nH]n2)cc1)[C@H](C(=O)O)C(C)C | inactive | –
O=C(NCc1c(F)cc(F)cc1F)c1cn2c(c(O)c1=O)C(=O)N1C3CCC(C3)OC1C2 (stereo not given) | inactive | –
COc1ccc(-c2oc3cc(O)cc(O)c3c(=O)c2O)cc1 | inactive | –
Cn1c(Cn2ccc(C(F)(F)F)c(Oc3cc(Cl)cc(C#N)c3)c2=O)n[nH]c1=O | inactive | –
CCCC[C@H](NC(=O)[C@@H]1[C@@H]2[C@H](CN1C(=O)[C@@H](NC(=O)NC1(CS(=O)(=O)C(C)(C)C)CCCCC1)C(C)(C)C)C2(C)C)C(=O)C(=O)NC1CC1 | inactive | –
O=C(O)CCCCCCCCC(=O)O | inactive | –
O=C(Nc1ccccc1)c1ccccc1O | inactive | –
CC(C)(C)c1cc(C(=O)/C(C#N)=N/Nc2cccc(Cl)c2)no1 | inactive | –
Cn1c(=O)cc(N2CCC[C@@H](N)C2)n(Cc2ccccc2C#N)c1=O | inactive | –
COc1ccc(-c2sc(NC(=O)C(C)(C)C)nc2C)cc1S(=O)(=O)Nc1ccc(O)cc1 | inactive | –
COC(=O)N[C@H](C(=O)N1CCC[C@H]1c1ncc(-c2ccc3c(c2)O[C@@H](c2ccccc2)n2c-3cc3cc(-c4cnc([C@@H]5CCCN5C(=O)[C@@H](NC(=O)OC)C(C)C)[nH]4)ccc32)[nH]1)C(C)C | inactive | –
CC[C@@]1([C@@H]2O[C@@H]([C@H]3O[C@@](O)(CO)[C@H](C)C[C@@H]3C)C[C@@H]2C)CC[C@H]([C@]2(C)CCC3(C[C@H](O)[C@@H](C)[C@@H]([C@@H](C)[C@@H](OC)[C@H](C)C(=O)O)O3)O2)O1 (stereo not given in full) | – | -29.3% [at 3.71 µM] (inactive)
C[C@H](NC(=O)[C@H](Cc1ccccc1)NC(=O)OCc1ccccc1)C(=O)CF | inactive | –
